Shown are actives, neighbours in structure and some others; about 1.2% of the full set was active somewhere.
Avidin bead fluor – avidin bead compound fluorescence profile. Avidin beads, compound fluorescence 488/530 nm, flow cytometry; active compounds read high. fluorescence (KMESF) at 10 µM. 0.38% of 220,000 active; in the data active = fluorescence above about 47
GSH fluor – compound fluoresces at 488/530 nm on GSH beads; GSH beads flow cytometry, compound fluorescence 488/530 nm; active compounds read high; fluorescence (KMESF) at 10 µM; 0.25% of 190,000 active; AID 1776; in the data active = fluorescence above about 89;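 also: glutathione beads carrying GST-tagged Bcl family fusion proteins plus one bare bead set; values are compound well signal with DMSO vehicle wells as background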
RGS4-Gao reg – human RGS4-Galphao interaction regulation; binding response (% of control), % at 10 µM; 0.33% of 220,000 active; Multiplexed bead flow cytometry, RGS4-Galphao binding; actives lie on both sides; in the data active = binding response below about 49% or above about 150%; inactive = in between;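 also: fluorescent Galphao activated with aluminum fluoride binding bead-coupled RGS4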
Target sequence (P09471 whole entry, looked up): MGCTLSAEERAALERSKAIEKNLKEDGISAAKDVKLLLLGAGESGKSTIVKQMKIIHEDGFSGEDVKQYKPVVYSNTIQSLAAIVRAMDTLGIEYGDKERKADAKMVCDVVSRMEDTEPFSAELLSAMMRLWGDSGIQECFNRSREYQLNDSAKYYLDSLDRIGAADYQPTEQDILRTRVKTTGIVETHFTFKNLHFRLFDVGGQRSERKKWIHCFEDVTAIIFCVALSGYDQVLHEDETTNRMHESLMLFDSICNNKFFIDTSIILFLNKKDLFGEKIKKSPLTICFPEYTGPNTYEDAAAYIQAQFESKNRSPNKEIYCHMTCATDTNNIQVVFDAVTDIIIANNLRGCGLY
RGS16-Gao – RGS16-Galphao interaction regulator (human). 0.38% of 220,000 active. bead-based flow cytometry RGS16-Galphao binding, fluorescence; actives lie on both sides. binding response (% of control), % at 10 µM. O15492+P09471. AID 1441;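 also: Galphao activated by GDP with aluminum fluoride before binding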
RGS7-Gao – modulates binding of RGS7 to human Galphao; P09471; Multiplexed bead flow cytometry; actives lie on both sides; binding response (% of control), % at 10 µM; 0.35% of 220,000 active; AID 1439; in the data active = binding response below about 49% or above about 150%; inconclusive = no clear call, values can overlap the other calls; inactive = in between;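 also: fluorescent Galphao held in activated GDP-AlF4 state binding bead-coupled RGS7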
RGS8-Gao reg – modulates binding of RGS8 to human Galphao | P09471 | multiplexed bead flow cytometry; actives lie on both sides | response (percent of control binding), % at 10 µM | 0.34% of 220,000 active | AID 1423; in the data active = response below about 60% or above about 140%; inactive = in between;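 also: Galphao activated as the GDP aluminium fluoride complex binding bead-coupled RGS8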
RGS4-Gao HTS – RGS4-Galphao interaction regulator (human) | shares compounds with RGS16-Gao | AID 1504 | multiplexed bead flow cytometry, RGS–Galpha-o binding | RGS4–Galpha-o binding response, % at 10 µM | 99% of 1,600 active;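 also: fluorescently labeled Galpha-o bound to GDP with aluminium fluoride binding biotinylated RGS beads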
Target sequence (P09471 whole entry, looked up): as above
Target sequence (P49798 whole entry, looked up): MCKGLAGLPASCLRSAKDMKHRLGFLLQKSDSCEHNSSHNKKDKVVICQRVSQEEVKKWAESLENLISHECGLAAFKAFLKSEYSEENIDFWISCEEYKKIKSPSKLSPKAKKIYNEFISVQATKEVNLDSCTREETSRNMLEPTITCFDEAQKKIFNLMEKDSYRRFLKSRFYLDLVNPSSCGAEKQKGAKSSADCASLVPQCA
Avidin counter – counter-screen: compounds disrupting biotin binding to avidin beads | 1,700 tested, under 10 active | streptavidin beads, fluorescein-biotin binding, flow cytometry | shares compounds with RGS16-Gao | inhibition, % at 10 µM | AID 1783;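 active = inhibition above 50%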;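 also: median green fluorescence of gated singlet beads compared with DMSO control wells; 0% = DMSO wells and 100% = complete loss of bead fluorescence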
RGS8-Gao single – confirmation of regulators of human RGS8-Galphao interaction. shares compounds with RGS16-Gao. bead-based flow cytometry RGS8-Galphao binding, fluorescence; actives lie on both sides. binding response (% of control), % at 10 µM. 3% of 1,700 active; in the data active = binding response below about 72% or above about 130%; inactive = in between;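 also: Galphao activated as GDP AlF4 complex before binding bead RGS8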
RGS7-Gao single – RGS7-Galphao interaction regulation, single point confirmation | shares compounds with RGS16-Gao | bead-based flow cytometry RGS7-Galphao binding; actives lie on both sides | response (percent of control binding), % at 10 µM | 7.8% of 1,700 active; in the data active = response below about 75% or above about 130%; inactive = in between;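 also: fluorescent Galphao activated with GDP and aluminum fluoride binding bead-coupled RGS7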
RGS16-Gao single – confirmation of regulators of human RGS16-Galphao interaction; bead-based flow cytometry, RGS16-Galphao binding; actives lie on both sides; response (% of control binding), % at 10 µM; shares compounds with RGS16-Gao; AID 1838; 4% of 1,700 active; in the data active = response below about 74% or above about 130%; inactive = in between;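 also: Galphao activated as the GDP aluminium fluoride complex binding bead-coupled RGS16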
RGS4-Gao single – confirmation of regulators of human RGS4-Galphao interaction. AID 1840. RGS4-Galphao binding, multiplexed bead flow cytometry; actives lie on both sides. binding response (% of control), % at 10 µM. shares compounds with RGS16-Gao. 4% of 1,700 active; in the data active = binding response below about 74% or above about 130%; inactive = in between
RGS19-Gao single – confirmation of regulators of human RGS19-Galphao interaction; 5% of 1,700 active; response (percent of control binding), % at 10 µM; shares compounds with RGS16-Gao; AID 1841; bead-based flow cytometry RGS19-Galphao binding; actives lie on both sides; in the data active = response below about 50% or above about 160%; inactive = in between;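 also: 100% = no compound control and 0% = blank background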
Starred values were filed as active, the others as inactive; i = inactive; ? = inconclusive; . = not tested or not shown; [ ] = remark or other dose. Unless noted, no rule for the calls is given here.

SMILES	Avidin bead fluor	GSH fluor	RGS4-Gao reg	RGS16-Gao	RGS7-Gao	RGS8-Gao reg	RGS4-Gao HTS	Avidin counter	RGS8-Gao single	RGS7-Gao single	RGS16-Gao single	RGS4-Gao single	RGS19-Gao single
CCN(CC)c1ccc(NC2CC(=O)N(CCc3ccc(OC)cc3)C2=O)cc1 (configuration not stated)	10	.	106	102	?	101	.	.	.	.	.	.	.
Cc1ccnn1CC(=O)N/N=C/c1ccc2c(c1)OCO2	12	21	101	125	101	107	.	.	.	.	.	.	.
C=Cn1nc(C)c2ccccc2c1=O	0	31	25*	17*	14*	16*	.	1	99	100	99	99	104
O=C(O)CC1(CC(=O)Nc2ccc3ccccc3n2)CCCCC1	11	.	111	104	?	100	.	.	.	.	.	.	.
Cc1ccc(C)c(NC(=O)CSc2nnc(-c3ccccc3)n2N)c1	6	27	119	428	112	141*[activator]	119*	-1	100	95	101	98	91
COc1ccc(NC(=O)Cn2cnc3ccccc3c2=O)cc1OC	6	17	101	113	94	88	.	.	.	.	.	.	.
CCOC(=O)/C(C#N)=N/Nc1ccccc1OC	1	10	88	20*	88	65	88*	-1	102	95	101	98	92
CC(C)(C)c1ccc(NC(=O)COC(=O)C2=COCCO2)cc1	3	4	117	-183*	109	106	117*	0	93	60*	75	73*	57
CCCCOCP(=O)(CCCC)COCCCC	1	28	24*	-1	25*	32*	.	1	102	104	102	102	97
Cc1ccc(C)c(SCC(=O)Nc2cccnc2Cl)c1	22	11	106	127	105	109	.	.	.	.	.	.	.
CC1(C)CC(C2N3CC4(C)CN2CC(C)(C3)C4=O)CCO1 (configuration not stated)	12	22	115	278	119	147*[activator]	115*	0	101	103	104	103	94
COc1ccc(-n2cnc3cc(C(=O)NCCN4CCOCC4)ccc32)cc1	8	19	103	102	100	102	.	.	.	.	.	.	.
CCc1ccc2c(c1)cc(CN(C(=S)Nc1cccc(C)c1)C1CC1)c1nnnn12	27	10	100	98	99	101	.	.	.	.	.	.	.
N#CC1=C(N)C2=C(N3CCCCC3)CCCC2C1(C#N)C#N (configuration not stated)	4	5	102	118	102	107	.	.	.	.	.	.	.
CCOC(=O)C(C(=O)OCC)C(Nc1ccccc1)c1ccccc1 (configuration not stated)	6	9	77	9.4*	79	73	77*	-2	99	95	100	98	90
O=C(Nc1ccc([N+](=O)[O-])cc1)Nc1ccc(Cl)cc1F	-2	24	11*	-52	-4.6*	4.4*	.	0	100	102	102	99	102
Cc1ccc(S(=O)(=O)N2CCC(C(=O)N[C@H](C(=O)NC3CCS(=O)(=O)C3)C(C)C)CC2)cc1 (some centres not stated)	6	34	107	100	108	108	.	.	.	.	.	.	.
COc1ccc(-c2c(C#N)c(C)nc3c2C(=O)c2ccccc2-3)cc1	39	14	101	100	98	103	.	.	.	.	.	.	.
COC(=O)C1CCN(CC(=O)Nc2ccc(OC)c(Cl)c2)CC1	27	9	101	108	99	103	.	.	.	.	.	.	.
CCOc1ccccc1N=C1SC(CC(=O)Nc2ccc(OC)cc2OC)C(=O)N1CCC1=CCCCC1 (configuration not stated)	2	9	99	67	100	95	.	.	.	.	.	.	.
O=C(/C=C/c1ccc(O)cc1)c1ccccc1	3	.	102	102	?	102	.	.	.	.	.	.	.
S=C1NC(c2ccccc2)N2C(=S)NC(c3ccccc3)N12 (configuration not stated)	33	50	98	93	105	99	.	.	.	.	.	.	.
O=C(NCCc1c[nH]c2ccccc12)c1c(Cl)nc2sccn12	-1	21	30*	2.2*	19*	17*	.	-1	114	125	109	110	103
Cc1nc(CS(=O)(=O)c2ccc(Cl)cc2)sc1C(=O)O	3	.	97	98	?	100	.	.	.	.	.	.	.
CCOC(=O)CN1C(=O)S/C(=C/c2ccc3c(c2)n(C)c(=O)n3C)C1=O	4	9	85	23*	84	84	85*	-2	101	97	99	98	114
CCn1c(SCC(=O)Nc2cc(C(C)(C)C)nn2-c2ccccc2)nnc1-c1cccs1	86*	18	110	91	185*[activator]	96	110*	0	94	89	95	93	86
O=C1c2ccccc2C(=O)N1CCCCN(C(=O)c1cc([N+](=O)[O-])cc([N+](=O)[O-])c1)c1ccc(Cl)cc1	10	5	91	16*	89	71	91*	i	102	102	110	104	120
COC(=O)CC(NC(=O)Nc1ccc(C)cc1)c1cccc([N+](=O)[O-])c1 (configuration not stated)	1	11	28*	20*	4.0*	26*	.	0	104	101	104	100	116
C/C(=N\NC(=O)Cc1cccn1C)c1cccc2ccccc12	5	16	91	76	76	77	.	.	.	.	.	.	.
CCOc1ccccc1N1CCN(C(=O)c2ccncc2)CC1	38	13	102	102	103	101	.	.	.	.	.	.	.
